Data taken from PubChem BioAssay (NCI).
About 83,000 compounds went through this panel and 20% of them were active in at least one assay; those are over-represented in the sample as a whole.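 48-hour exposure, single concentration, 96-well plates; percent growth endpoint where 0 means no net growth. Active: below 10.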 Unmarked numbers belong to inactive results. The source made the active and inactive calls.

tested on: MDA-MB-468 breast; assay: NCI-60 one-dose screen, 48 h (100 = growth as untreated, 0 = no growth, -100 = all killed); conditions: 10 µM unless noted

Row | Compound | growth
1 | CC1CCN(CCCCCOc2ccc3oc4ccccc4c(=O)c3c2)CC1 | 41.6%
2 | CCN(CC)CCNc1ncnc2c1cnn2-c1ccc(Cl)cc1 | 57.6%
3 | C=CCN1C(=O)c2cccc3c(N4CCOCC4)ccc(c23)C1=O | -40% (active)
4 | Cc1cc2c(C(=O)NCC#N)cccc2n1-c1nc2c(c(NCc3ccccc3)n1)CCCC2 | -52.5% (active)
5 | NC(=O)CCCN1C/C(=C\c2ccccc2)C(=O)c2ccccc21 | 90.8%
6 | CCCCCN(CCCCC)CC(O)c1cc(C)c2ccc3cc(C(C)C)ccc3c2c1 (stereo not given) | -71.1% (active)
7 | CCCCCCCCCOc1c(OC)cc(C2CC(=O)Nc3c2c(C)nn3-c2nc3ccccc3[nH]2)cc1OC (stereo not given) | -55.6% (active)
8 | Cc1ccc(C(=O)Nc2ccc(CN3CCN(C)CC3)c(C(F)(F)F)c2)cc1C#Cc1cnc2cccnn12 | -85.9% (active)
9 | O=C(NO)c1ccc(Cn2c(=O)n(CCc3ccccc3)c(=O)c3ccccc32)cc1 | 40.9%
10 | O=C1CSC(c2ccccc2)N1c1ccccc1 (stereo not given) | 90.6%
11 | CCS(=O)(=O)N1CCN(c2ccc(Nc3ncc(C(N)=O)c(NC4CC4)n3)cc2)CC1 | 42.2%
12 | OC(c1cc(-c2ccc(Cl)cc2)nc2c(Cl)cccc12)C1CCCCN1 (stereo not given) | -86.7% (active)
13 | c1ccc2c(c1)Oc1ccccc1C2C1c2ccccc2Oc2ccccc21 | 107%
14 | CC(C)(C)c1ccc(C(=O)Nc2sc3c(c2C(N)=O)CC/C(=N\O)C3)cc1 | 2.17% (active)
15 | O=C1[C@H]2Cc3c([nH]c4ccccc34)[C@@H](c3ccc(Cl)cc3)N2C(=O)CN1C1CCN(Cc2c(Cl)cccc2Cl)CC1 | 98.3%
16 | O=c1[nH]nc(-c2ccc(Br)cc2)c2sc(NC(=S)Nc3ccc(Cl)cc3)nc12 | 110%
17 | S=C1CCCC(=S)N1 | 100%
18 | COc1cc(/C=C\c2cc(/C=C\c3ccc(O)c(OC)c3)n(C(=O)CNc3ccccc3OC)n2)ccc1O | 95.8%
19 | CC(=O)OCc1nc(C#N)c(N(C)C)o1 | 94.1%
20 | COc1cc(-c2nn(C(C)(C)C)cc2-c2ccnc(NCCCNS(=O)(=O)c3ccc(Cl)cc3)n2)ccc1Cl | 63.7%

Row | Compound | growth
21 | Cn1cc(-c2ncnc3ccc(-c4cnc(Cl)c(NS(C)(=O)=O)c4)cc23)c2ccccc21 | -1.16% (active)
22 | CC1C(C)N(C(=O)CCl)c2ccccc2N1C(=O)CCl (stereo not given) | -69% (active)
23 | O=C1NC(=O)C(CSc2ccccc2)(c2ccccc2)N1 (stereo not given) | 105%
24 | CCCCCCC(=O)Nc1ncc(Cc2ccc(C)cc2)s1 | 28.4%
25 | Cn1cnc([N+](=O)[O-])c1Sc1nnc(-c2ccccc2)c(-c2ccccc2)n1 | 64.8%
26 | CCN(CCN(C)C)C(=O)CNCc1cc(C(N)=O)ccn1 | 101%
27 | CCN1C(=O)N(CC)C2Nn3c(s/c(=C4\C(=O)N(C(C)C)c5ccccc54)c3=O)=NC21 (stereo not given) | 9.33% (active)
28 | Cc1ccc(-c2nc(SCC(=O)N3CCN(c4cc5c(cc4F)c(=O)c(C(=O)O)cn5C4CC4)CC3)nc(Cl)c2C#N)cc1 | 95%
29 | CCOC(=O)c1ccc2c(c1)ncn2-c1ccc(NC(=O)Nc2cccc(C)c2)cc1 | 116%
30 | COc1ccc(C(=O)c2cc3c(N)c(C(=O)Nc4ccc(Cl)cc4)sc3nc2C)cc1 | 76.7%
31 | CC(=O)C1Cc2ccccc2C1=O (stereo not given) | 105%
32 | N#C/C(=C/C=C/c1ccccc1)S(=O)c1ccccc1 (stereo not given) | -56% (active)
33 | C[C@H]1[C@H]2C3=CC[C@@H]4[C@@]5(C)C/C(=C/c6ccco6)C(=O)C(C)(C)[C@@H]5CC[C@@]4(C)[C@]3(C)CC[C@@]2(C(=O)N2CCOCC2)CC[C@@H]1C | 59.5%
34 | O=c1c2cccc3c(Nc4c(F)cccc4F)ccc(c32)c2nc3ccccc3n12 | -33.5% (active)
35 | Oc1[nH]c2ccc(Cl)cc2c1/C=c1/ccc2c(c1)N=C(c1cc(F)cc(F)c1)N=2 | 53%
36 | O=C(Nc1ccccc1)Nc1ccccc1CNc1nc(Nc2ccc(OCCN3CCCC3)cc2)ncc1Cl | 17.7%
37 | COc1ccc(-c2nc(/C=C3/C(=O)Nc4ccc(F)cc43)c3ccccn23)cc1 | 105%
38 | CCN(CC)CCOc1ccc(NC(=O)C(C(C)C)N2C(=O)/C(=C/c3ccc(Br)cc3)SC2=S)cc1 (stereo not given) | 63.2%
39 | Cc1cc2nc(NC(=O)CN3CCN(CCN4C(=O)c5cccc6cccc(c56)C4=O)CC3)sc2cc1C | 86.3%
40 | COC(=O)[C@]12CC[C@@H](C)[C@H](C)[C@@H]1C1=CC[C@@H]3[C@@]4(C)C(c5ncon5)=C[C@@](C)(CO)C4=CC[C@@]3(C)[C@]1(C)CC2 | -28.9% (active)
